Reference: PubChem BioAssay AID893 (National Center for Advancing Translational Sciences (NCATS), 2007)
Values joined by “and” are separate entries in the source; they are usually repeats but may differ in a detail not shown here. Equal entries are not always repeated. Hit rate of the full screen: of about 75,000 compounds, about 5,700 (7.6%) were called active. Where a call stands in place of a potency, no number is given. Inconclusive results (about 7%) are left out. The full list was thinned out, with actives kept by preference. Values without a mark were called inactive. Calls come from the whole dose curve; as a rule, active = well fitted inhibition curve with a large enough effect; inconclusive = small, poorly fitted or top-dose-only effect; inactive = no such curve, though single readings can be large or run the other way.

Target: 3-hydroxyacyl-CoA dehydrogenase type-2 (Homo sapiens) (UniProt Q99714)
Assay: qHTS Assay for Inhibitors of HSD17B4, hydroxysteroid (17-beta) dehydrogenase 4;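 note: the protocol describes HADH2 (HSD17B10) and not the HSD17B4 of the title; nearly all actives have a fitted effect of over 70% in size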
Conditions: recombinant HSD17B10, NADH fluorescence kinetic; series mostly up to 57.1 µM
Procedure, shortened: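 Enzyme plus compound, 15 min room temperature; substrate mix added (NAD+ 1 mM, beta-hydroxybutyryl-CoA 90 uM final); plates read kinetically for NADH fluorescence. HADH2 was His-tagged, E. coli-derived, 20 nM.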
Potency is the fitted concentration of half-maximal effect.

Q: With COC1[C@H](OC(N)=O)C(O)[C@H](Oc2ccc3c(O)c(NC(=O)c4ccc(O)c(CC=C(C)C)c4)c(=O)oc3c2C)OC1(C)C (some centres not stated) as the compound, how does the Potency read?
A: Its Potency is “inactive”.

Q: CCn1c(SCC(=O)Nc2nc3ccc(OC)cc3s2)nnc1-c1ccoc1C was tested. Which Potency did it give?
A: Its Potency is “inactive”.

Q: With Cc1ccc(-c2cc(C(F)(F)F)n3nc(C(=O)N4CCCC4)cc3n2)cc1 as the compound, how does the Potency read?
A: Its Potency is 20 µM (active).

Q: How did the Potency turn out when C=CCn1c(N)c(C(=O)OCC(C)C)c2nc3ccccc3nc21 was run?
A: The Potency was 31.6 µM (active).

Q: For Nc1nc2[nH]c(=O)c(=O)[nH]c2c(=O)[nH]1, which Potency is on record?
A: Its Potency is “inactive”.

Q: Which Potency does the source give for Cc1ccnc(N2CCCC(C(=O)Nc3cc(F)ccc3C)C2)n1 (configuration not stated) here?
A: The Potency was 25.1 µM (active).

Q: With Cc1ccccc1CSc1nnc(-c2ccccn2)n1N as the compound, how does the Potency read?
A: Its Potency is “inactive”.

Q: COc1ccc2oc(=O)c(C(=O)N3CCN(c4ccccc4F)CC3)cc2c1 was tested. Which Potency did it give?
A: The Potency was 25.1 µM (active).

Q: For COC(=O)[C@@]1(Cc2ccc(F)cc2)[C@H]2c3cc(C(=O)N4CCCC4)n(Cc4ccc(OC(F)(F)F)cc4)c3C[C@H]2CN1C(=O)c1ccccc1, which Potency is on record?
A: Its Potency is “inactive”.

Q: How did the Potency turn out when COC(=O)c1cccc(NC(=O)CSc2nc(C)cc(=O)[nH]2)c1 was run?
A: Its Potency is “inactive”.

Q: Which Potency does the source give for COCCn1c(=O)c(-c2cccs2)nc2cncnc21 here?
A: Its Potency is 25.1 µM (active).

Q: Cc1nc2c(c(=O)n1Cc1ccco1)c1nc3ccccc3nc1n2Cc1ccccc1 was tested. Which Potency did it give?
A: The Potency was 25.1 µM (active).

Q: With COc1cccc2cc(C(=O)N(C)C)c(=O)oc12 as the compound, how does the Potency read?
A: Its Potency is “inactive”.

Q: Which Potency does the source give for CCCC(=O)Nc1cccc(-c2cn3ccsc3n2)c1 here?
A: The Potency was “inactive”.

Q: Which Potency does the source give for CCCN1[C@H](C(=O)OC)C[C@@]2(O)[C@@H](O)[C@@H](O)[C@@H](O)C[C@@H]12 here?
A: Its Potency is “inactive”.

Q: Which Potency does the source give for O=S(=O)(CCc1nc2ccccc2o1)c1ccc(Cl)cc1 here?
A: The Potency was “inactive”.

Q: How did the Potency turn out when Cc1nnc(NC(=O)CCC(=O)N2CCC(C)CC2)s1 was run?
A: Its Potency is “inactive”.

Q: CC(C)C(N)C(=O)OCCOCn1cnc2c(=O)[nH]c(N)nc21 (configuration not stated) was tested. Which Potency did it give?
A: The Potency was “inactive”.

Q: With CC(=O)N1[C@H](C)C=C[C@]1(Cc1ccccc1)C(=O)NCc1ccccn1 as the compound, how does the Potency read?
A: The Potency was “inactive”.

Q: COC(=O)C(C)Sc1ccc2nnc(-c3cccc(F)c3)n2n1 (configuration not stated) was tested. Which Potency did it give?
A: The Potency was 25.1 µM (active).

Q: Cc1cc(C)nc(N2CCN(c3ncnc4c3oc3ccccc34)CC2)n1 was tested. Which Potency did it give?
A: Its Potency is “inactive”.

Q: Which Potency does the source give for CCOC(=O)C1CCN(C(=O)c2oc3ccc(S(=O)(=O)N4CCCCCC4)cc3c2C)CC1 here?
A: Its Potency is “inactive”.

Q: With Cn1c(-c2ccco2)nc2cc3ccccc3cc21 as the compound, how does the Potency read?
A: The Potency was 25.1 µM (active).

Q: How did the Potency turn out when Nc1nc2c(nc(Cl)n2C2OC(CO)C(O)C2O)c(=O)[nH]1 (configuration not stated) was run?
A: Its Potency is “inactive”.

Q: Which Potency does the source give for c1ccc(-c2noc(-c3cccs3)n2)nc1 here?
A: The Potency was “inactive”.

Q: For CCOC(=O)N1CCN(C(=O)c2ccc3nc4cc(Cl)ccc4c(=O)n3c2)CC1, which Potency is on record?
A: Its Potency is 1 µM (active).

Q: With COc1cc(OC)c(C(=O)NC2CCCCCC2)cc1OC as the compound, how does the Potency read?
A: Its Potency is “inactive”.

Q: With CCn1nnc(NC(=O)c2c(OC)cccc2OC)n1 as the compound, how does the Potency read?
A: The Potency was “inactive”.

Q: With CCOc1ccc(N=C2SC(C(=O)O)CC(=O)N2C)cc1 (configuration not stated) as the compound, how does the Potency read?
A: The Potency was “inactive”.

Q: How did the Potency turn out when Cc1ccc(NC(=O)C2CCCN(S(=O)(=O)c3c(C)noc3C)C2)c(C)c1 (configuration not stated) was run?
A: Its Potency is “inactive”.

Q: CN(CCCNC(=O)CN1C(=O)CC(C)(C)S(=O)(=O)c2ccccc21)C1CCCCC1 was tested. Which Potency did it give?
A: Its Potency is “inactive”.

Q: With CO[C@@H]1COC(=O)[C@H](Cc2ccccc2)NC(=O)C/C=C\[C@@H](C)[C@H](OC)COC(=O)[C@@H](C)NC(=O)C/C=C\[C@H]1C as the compound, how does the activity change, negative = inhibition read?
A: Its activity change, negative = inhibition is 5.16% [at 11.4 µM] and 0.0428% [at 11.4 µM].

Q: Which Potency does the source give for COc1ccc2oc(=O)c(C(=O)N3CCCc4ccccc43)cc2c1 here?
A: Its Potency is “inactive”.

Q: How did the Potency turn out when O=C(Nc1cnn(Cc2ccc(Cl)cc2)c1)C1CCCC1 was run?
A: The Potency was “inactive”.

Q: How did the Potency turn out when COc1ccc(CCC(=O)c2c(O)cc(OC3OC(CO)C(O)C(O)C3O[C@@H]3OC(C)C(O)C(O)C3O)cc2O)cc1O (some centres not stated) was run?
A: Its Potency is “inactive”.

Q: For CCC(=NC1CC(C)(C)NC(C)(C)C1)C1=C(O)CC(C)(C)CC1=O, which Potency is on record?
A: The Potency was “inactive”.

Q: Which Potency does the source give for c1ccc2c(Nc3ccncc3)nc(-c3ccc4c(c3)OCO4)nc2c1 here?
A: Its Potency is 25.1 µM (active).

Q: How did the Potency turn out when CCOc1ccc2nc(N3CCCN(C(=O)Nc4ccccc4C)CC3)c(C#N)cc2c1 was run?
A: The Potency was “inactive”.

Q: C/C(Cl)=C\Cn1c(Nc2cccc(C)c2)nc2c1c(=O)n(C)c(=O)n2C was tested. Which Potency did it give?
A: The Potency was “inactive”.

Q: With Cc1cccc(OCc2nnc(SCn3nnc4ccccc4c3=O)o2)c1 as the compound, how does the Potency read?
A: The Potency was “inactive”.

Q: For Cc1cc(C(F)(F)F)n2ncc(-c3ccccc3)c2n1, which Potency is on record?
A: The Potency was “inactive”.

Q: With Cc1ccc(NC(=O)c2cc(-c3ccc(C)o3)nc3ccccc23)nc1 as the compound, how does the Potency read?
A: Its Potency is 31.6 µM (active).

Q: With CCCCNC(=O)CSc1nccn1Cc1ccccc1 as the compound, how does the Potency read?
A: Its Potency is “inactive”.

Q: With Cc1cccc(CNc2ccnc(-c3cccnc3)n2)c1 as the compound, how does the Potency read?
A: Its Potency is “inactive”.

Q: Which activity change, negative = inhibition does the source give for Cc1ccc2nc(CC(=O)c3ccc4ccccc4c3)c(=O)[nH]c2c1 here?
A: Its activity change, negative = inhibition is 5.47% [at 11.4 µM].

Q: With Cc1ccc(Cn2c(NC(=O)c3ccco3)nc3ccccc32)cc1 as the compound, how does the Potency read?
A: Its Potency is 15.8 µM (active).

Q: With COc1ccc(NC(=O)c2cccc(NC(=O)c3ccco3)c2)c(OC)c1 as the compound, how does the Potency read?
A: Its Potency is “inactive”.

Q: Which Potency does the source give for CC(C)=CC1C(C(=O)O)C1(C)C (configuration not stated) here?
A: The Potency was “inactive”.

Q: How did the Potency turn out when COc1ccccc1-c1cc(NCc2cccs2)ncn1 was run?
A: Its Potency is “inactive”.

Q: How did the Potency turn out when COC(=O)c1ccc2c(c1)S(=O)(=O)NC(=NCCCN1CCOCC1)S2 was run?
A: Its Potency is “inactive”.

Q: With CCOC(=O)c1cc2occc2n1CC(=O)NC1CCC(C)CC1 (configuration not stated) as the compound, how does the Potency read?
A: The Potency was “inactive”.

Q: For CCCC(Cl)CCCC(Cl)CCC(Cl)CCC(Cl)CCC(Cl)CCCC(Cl)CCC (configuration not stated), which Potency is on record?
A: Its Potency is “inactive”.

Q: Cc1cc(C)cc(C#CC2C=CC(Oc3ccc(C4CCCC4)cc3)C(CO)O2)c1 (configuration not stated) was tested. Which activity change, negative = inhibition did it give?
A: The activity change, negative = inhibition was 4.3% [at 11.4 µM].

Q: For CCOC(=O)C1C(=O)C=C(c2ccc(OC)cc2)CC1c1ccco1 (configuration not stated), which Potency is on record?
A: Its Potency is 20 µM (active).

Q: O=C(CSC1=Nc2ccccc2C2=NC(c3ccccc3)C(=O)N12)NCC1CCCO1 (configuration not stated) was tested. Which Potency did it give?
A: The Potency was 31.6 µM (active).

Q: O=C(O)Cc1ccc(NC(=O)c2cccs2)cc1 was tested. Which Potency did it give?
A: Its Potency is “inactive”.

Q: O=C(NC1CCCC1)c1ccc(Br)s1 was tested. Which Potency did it give?
A: The Potency was “inactive”.

Q: COC(=O)[C@H]1C[C@@H]1[C@H](NC(=O)Oc1ccc(F)cc1)c1ccccc1 was tested. Which Potency did it give?
A: The Potency was “inactive”.

Q: Which Potency does the source give for COc1cccc(Nc2ncc3ncc(=O)n(C4CC4)c3n2)c1 here?
A: Its Potency is “inactive”.

Q: O=C(O)C1=CCCN(CCON=C(c2ccccc2)c2ccccc2)C1 was tested. Which Potency did it give?
A: The Potency was “inactive”.

Q: How did the Potency turn out when CN1CCCC1CCO[C@@](C)(c1ccccc1)c1ccc(Cl)cc1 (some centres not stated) was run?
A: The Potency was “inactive”.

Q: How did the Potency turn out when CSc1ccc(Cl)c(C(=O)OCC(=O)N2CC(C)OC(C)C2)c1 (configuration not stated) was run?
A: The Potency was “inactive”.

Q: O=C(O)CS(=O)c1ccc2c3c(cccc13)C(=O)c1ccccc1-2 (configuration not stated) was tested. Which activity change, negative = inhibition did it give?
A: Its activity change, negative = inhibition is -2.63% [at 11.4 µM].

Q: For Oc1ccc(-c2csc(Nc3cccnc3)n2)cc1, which Potency is on record?
A: The Potency was “inactive”.

Q: With CCCCCC(=O)Nc1ccc2oc(-c3ccncc3)nc2c1 as the compound, how does the Potency read?
A: Its Potency is 31.6 µM (active).

Q: Which Potency does the source give for Cc1cc2nc3c(=O)[nH]c(=O)nc-3n(C[C@H](O)[C@H](O)[C@H](O)CO)c2cc1C here?
A: Its Potency is 15.8 µM (active).

Q: How did the Potency turn out when CCOc1cc2[nH]c(=S)n(CCCN3CCCC3=O)c(=O)c2cc1OCC was run?
A: The Potency was “inactive”.
